# The other results are listed elsewhere or left out. Records with an inconclusive call do not appear. The source made the active and inactive calls. Calls follow the shape of the full dose curve.
# Target: Vitamin D3 receptor (Homo sapiens) (UniProt P11473)
# Test: Vitamin D Receptor Selectivity Assay for Inhibitors of the Interaction of Thyroid Hormone Receptor and Steroid Receptor Coregulator 2
# Settings: VDR LBD/SRC2-3 peptide, fluorescence polarization, 3 h
# Text: NIH Molecular Libraries Probe Production Network [MLPCN] NIH Chemical Genomics Center [NCGC] MLPCN Grant: DK058080 Assay Provider: R. Kip Guy, St. Jude Children's Research Hospital NCGC Assay Overview: Thyroid receptor (TR) regulates many homeostatic processes including basal metabolism, cardiovascular function, body weight, and lipid trafficking. TR modulators are potential therapeutics for obesity and hyperlipidemias but current thyroid analogs have undesirable side effects, particularly cardiac stimulation. This secondary assay characterized compounds identified in the qHTS for Inhibitors of the Interaction of Thyroid Hormone Receptor and Steroid Receptor Coregulator 2 (PubChem AID 1485) for selectivity against the vitamin D receptor (VDR). […] Small molecule inhibitors that block the interaction of VDR and SRC2-3 are detected by a decrease in fluorescence polarization. […] Quantification of the vitamin D receptor-coregulator interaction. […]
# NCGC Assay Protocol Summary: Twenty uL/well 1 uM VDR and 5 nM Alexa Fluor 647 SRC2-3 peptide in buffer (25 mM PIPES, pH 6.75, 50 mM NaCl, 0.01% NP-40, 6 uM LG190178, and 4% DMSO) was dispensed into black solid 384-well plates (Costar 3710) using a Biomek FX (Beckman Coulter) liquid handling system. […] The plates were read by an Envision (Perkin Elmer) to detect fluorescence polarization of Alexa Fluor 647 (620 nm excitation and 688 nm emission).
# Sequence of Vitamin D3 receptor (Homo sapiens) (P11473 whole entry, looked up): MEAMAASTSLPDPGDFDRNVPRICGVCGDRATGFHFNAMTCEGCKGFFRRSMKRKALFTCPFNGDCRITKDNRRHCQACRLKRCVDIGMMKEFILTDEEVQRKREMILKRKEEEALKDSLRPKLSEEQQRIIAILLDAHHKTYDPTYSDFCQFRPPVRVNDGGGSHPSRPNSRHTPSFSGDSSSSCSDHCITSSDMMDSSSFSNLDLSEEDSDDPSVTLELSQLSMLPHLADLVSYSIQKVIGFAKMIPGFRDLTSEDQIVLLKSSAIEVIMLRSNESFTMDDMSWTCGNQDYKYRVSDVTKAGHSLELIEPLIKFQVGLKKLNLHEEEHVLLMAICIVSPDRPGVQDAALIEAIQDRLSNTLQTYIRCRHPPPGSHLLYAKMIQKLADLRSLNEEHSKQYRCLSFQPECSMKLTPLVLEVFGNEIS
row,Structure (SMILES),outcome
1,O=C(COC(=O)c1cccc([N+](=O)[O-])c1)NC1C2CC3CC(C2)CC1C3 (stereo unspecified),inactive

# — PubChem BioAssay AID2455 (National Center for Advancing Translational Sciences (NCATS), 2010)
